An excerpt weighted towards active compounds, which were near 0.92% of everything screened.
FadD28 FP inh: inhibitors of Mycobacterium tuberculosis FadD28 bisubstrate binding; 360,000 tested, 0.22% active; FadD28 bisubstrate probe binding, fluorescence polarization; AID 588549; inhibition, % at 12.5 µM; in the data active = inhibition above about 8.5%, passing the limit was not always enough; inconclusive = no clear call, values can overlap the other calls
RecA splice inh: blocks M. tuberculosis RecA intein splicing | cell-free RecA intein splicing, fluorescence | inhibition, % (test concentration not listed) | 290,000 tested, 0.75% active | AID 2221; in the data active = inhibition above about 30%; inconclusive = no clear call, values can overlap the other calls;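 note: 0% = vehicle wells and 100% = reference inhibitor control wells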
Rv3671c inh: Rv3671c (M. tuberculosis) protease inhibition; inhibition, % at 5.96 µM; 320,000 tested, 0.048% active; AID 2606; in the data active = inhibition above about 38%;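 note: extracellular domain of Rv3671c used as enzyme; 0% = enzyme with DMSO and 100% = no enzyme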
Mtb UGM inh: blocks M. tuberculosis UGM enzyme | 320,000 tested, 0.06% active | inhibition, % at 10 µM | AID 504406 | P9WIQ1 | purified UGM, fluorescence polarization probe displacement; in the data active = inhibition above about 10%, passing the limit was not always enough; inconclusive = no clear call, values can overlap the other calls
Target sequence (P9WIQ1 whole entry, looked up): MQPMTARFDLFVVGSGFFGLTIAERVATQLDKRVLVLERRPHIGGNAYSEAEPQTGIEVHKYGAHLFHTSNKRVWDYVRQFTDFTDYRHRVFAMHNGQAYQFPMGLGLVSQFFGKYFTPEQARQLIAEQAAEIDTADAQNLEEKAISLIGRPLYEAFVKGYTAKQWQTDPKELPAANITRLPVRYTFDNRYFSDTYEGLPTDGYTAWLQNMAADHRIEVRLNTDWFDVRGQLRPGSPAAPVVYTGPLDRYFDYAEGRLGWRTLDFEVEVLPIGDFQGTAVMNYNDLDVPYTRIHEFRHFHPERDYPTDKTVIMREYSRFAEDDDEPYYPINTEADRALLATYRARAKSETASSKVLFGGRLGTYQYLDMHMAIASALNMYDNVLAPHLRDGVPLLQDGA
Mtb hypoxia inh: inhibitors of hypoxia-regulated fluorescent reporter in Mycobacterium tuberculosis. M. tuberculosis hypoxia-regulated fluorescent reporter, fluorescence. fluorescence inhibition, % (test concentration not listed). 300,000 tested, 0.1% active. AID 1159583; in the data active = fluorescence inhibition mostly above about 23%, no sharp cut-off; inactive = mostly below about 17%
The depositor's hits bear a star; i = inactive; ? = inconclusive; . = no result given.

SMILES	FadD28 FP inh	RecA splice inh	Rv3671c inh	Mtb UGM inh	Mtb hypoxia inh
CCOC(=O)c1c(-c2cccs2)csc1NC(C)=O	-1	0	1	0	15
Cc1ccc(C)c(-n2c3nc(=O)n(C)c(=O)c-3cc3ccccc32)c1	-1	-178	10	-1	-11
COc1ccccc1NS(=O)(=O)c1cc(N)ccc1N1CCCC1	-3	.	3	23*	11
Cc1[nH]n(-c2ccccc2)c(=O)c1/C=N/N1CCOCC1	-4	46*	-5	5	.
COc1cccc(NC(=O)Nc2nc(SC(C)(C)C)ns2)c1	21*	9	-139	1	1
OC1OC(c2ccc3c(c2)OCO3)C2COC(c3ccc4c(c3)OCO4)C12 (stereo not given)	.	.	.	.	22
O=C1/C(=C/c2ccccc2)N=C(N2CCOCC2)N1c1cccc(Cl)c1	-1	1	-9	-2	2
N#C/C(=C\C=C\c1ccccc1)c1nc(-c2ccc3c(c2)OCO3)cs1	-1	-3	1	20*	.
CCC(C)Nc1nc(Cl)nc(N(C#N)CN2C(=O)c3ccccc3S2(=O)=O)n1 (stereo not given)	-2	37*	1	0	.
O=S(=O)(c1ccc(Cl)cc1)c1cnc2ccccc2n1	-3	27	-4	-2	5
Cc1c(Cl)cccc1NC(=O)CSCc1cc(=O)[nH][nH]1	-3	85*	-4	6	0
CC(=O)Nc1sc(NN=Cc2ccc(C)cc2)nc1-c1ccc(C)cc1	.	.	.	.	21
COCc1[nH]nc2c1C(c1ccccc1OC)C(C#N)=C(N)O2 (stereo not given)	-1	62*	-1	2	.
COc1ccc(OC)c(C=NN2CCN(c3ccc(Cl)cc3)CC2)c1	.	.	.	.	13
O=C(COC(=O)c1ccc2c(c1[N+](=O)[O-])C(=O)c1ccccc1C2=O)NC1CC1	-1	71*	-3	0	11
C#CCOc1c(Cl)cc(C=NO)cc1OC	.	.	.	.	0
C[C@@H]1Cc2c(O)c(O)cc(O)c2C(=O)O1	-1	-4	-22	-1	.
O=[N+]([O-])c1c(NCCCO)cc(Sc2nc3ccccc3s2)c2nonc12	-3	26	-24	5	21
Cc1c2cc(O)c(=O)cc-2oc2cc(O)c(O)cc12	12*	14	128*	7	17
CCN(CC)c1ccc(/C=C2\C(=O)c3ccc(C(=O)O)cc3C2=O)cc1	25*	.	-23	-21	4
C=CS(=O)(=O)N(Cc1ccccc1Br)C(CO)CC(C)C (stereo not given)	.	.	.	.	20
CN1c2ccccc2C(C)(C)C12C=Cc1cc(O)ccc1O2 (stereo not given)	2	6	-111	1	3
CSC1=NSC2=NC(=O)/C(=C\c3coc4ccccc4c3=O)C(=N)N12	5	.	-18	-12	6
C=CC[n+]1ccc(/C=C2\C=Cc3cc(C)ccc3N2CC)c2ccccc21	-2	.	.	.	36*
Cc1ccc(NC(=O)CCCN2C(=O)/C(=C/C=C/c3ccccc3)SC2=S)cc1	0	-3	-14	0	11
SMILES	FadD28 FP inh	RecA splice inh	Rv3671c inh	Mtb UGM inh	Mtb hypoxia inh
CC1=C(C#N)c2nc(N)c(C#N)c(C)c2/C1=C\c1ccc(OCC(=O)O)c(Cl)c1	14*	9	1	1	-11
NC(=NO)c1ccc(NC(=O)c2cccs2)cc1	.	.	.	.	1
O=C(CCl)N=c1sccn1Cc1ccc(Cl)cc1Cl	-6	44*	2	0	18
O=c1c(O)cccc2cc(O)c(O)c(O)c12	16*	10	15	6	10
O=C(NN=C1CCc2ccccc21)c1ccccc1Cl	.	.	.	.	-4
O=C(O)c1ccc2c(c1)C1C=CCC1C(c1cc3c(cc1Br)OCO3)N2 (stereo not given)	5	6	4	-1	-1
Cc1nc(NC(N)=NS(=O)(=O)c2ccc([N+](=O)[O-])cc2)nc2ccccc12	.	.	.	.	17
CCc1cccc2c(C(=O)COC(=O)c3cccc(S(=O)(=O)N(C)C4CCCCC4)c3)c[nH]c12	22*	1	-135	-3	7
COc1ccccc1NC(=O)c1cc2ccc(O)cc2o/c1=N\O	18*	-81	-8	-5	.
O=C(O)c1ccc(NS(=O)(=O)c2ccc3c(c2)C2C=CCC2C(c2ccccc2F)N3)cc1 (stereo not given)	43*	.	.	.	8
CCOC(=O)c1c(=O)n(O)c2ccc(OC)cc2[n+]1[O-]	-2	.	-5	15*	10
Cc1ccsc1C1C(C#N)=C(N)Oc2n[nH]c(C)c21 (stereo not given)	0	15	0	-2	11
CC(C)c1ccc(C2C3CSCC=C3C(C#N)=C(N)C2(C#N)C#N)cc1 (stereo not given)	.	36*	-12	2	.
CCCOC(=O)c1ccc(NC(=O)Oc2ccccc2)cc1	-1	3	-3	1	7
CCSc1nc(-c2ccccc2)nc(C(Cl)Cl)n1	-4	5	1	-2	.
CC[C@@]1(O)C(=O)OCc2c1cc1n(c2=O)Cc2cc3c(CN(C)C)c(O)ccc3nc2-1	-1	i	6	34*	6
N#CC1=C(N)Oc2n[nH]c(-c3cccnc3)c2C1c1cc(F)ccc1F (stereo not given)	-11	0	-10	-2	-1
Cc1ccc(-n2nnnc2CCl)cc1	0	46*	.	.	.
CC1CCC2C(C)C(=O)OC3OC4(C)CCC1C32OO4 (stereo not given)	-1	0	0	2	81*
CC1(C)C2CC=C(C=NNC(=O)c3ccc(O)cc3)C1C2 (stereo not given)	.	.	.	.	12
COc1ccc(CN(C)C(=O)COC(=O)c2cc([N+](=O)[O-])ccc2N2CCCC2)c(OC)c1OC	-2	.	-13	0	22*
CCc1ccccc1NC(=O)CN(C)C(=O)CSc1nnc(Nc2cccc(C)c2C)s1	29*	2	-6	-2	3
CSCCCc1cn(C(CO)C(=O)NCCCCCCCCCCC(=O)N2CCNCC2)nn1 (stereo not given)	.	.	.	.	9
O=C(NC(=S)NNC(=O)c1cc2ccccc2cc1O)c1ccco1	2	11	22	2	.
CCOC(=O)C1=C(c2ccccc2)OC(N)=C(C#N)C1c1cccnc1 (stereo not given)	0	-1	11	0	-3
O=c1c2c(-c3ccccc3)csc2nc2c3ccccc3c(NCCN3CCOCC3)nn12	-25	-6	.	.	41*
Cc1ccccc1NC1=C(Cl)C(=O)OC1OC(=O)c1ccco1 (stereo not given)	-8	43*	2	-2	8
Cc1ccc(NC2=C(Cl)C(=O)OC2OC(=O)c2ccc(C)cc2)cc1 (stereo not given)	-12	16	0	0	14
